Bioassay records from PubChem BioAssay.
KCNQ2 pot: KCNQ2 (rat) channel potentiation; CHO-K1 KCNQ2, FluxOR thallium flux fluorescence; active compounds read high; actives 0.54% (n = 310,000); B-score at 10 µM; O88943;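 active = fluorescence ratio B-score at least 3 SD of library B-scores, with initial fluorescence B-score within 3 of them, cut at about 5.3 in these data; same plate scores as AID 2156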;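 also: B-score of peak minus minimum over baseline fluorescence ratio after K+ and Tl+ stimulus; positive B-score means potentiation of KCNQ2 with more thallium influx and brighter signal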
Target sequence (O88943 whole entry, looked up): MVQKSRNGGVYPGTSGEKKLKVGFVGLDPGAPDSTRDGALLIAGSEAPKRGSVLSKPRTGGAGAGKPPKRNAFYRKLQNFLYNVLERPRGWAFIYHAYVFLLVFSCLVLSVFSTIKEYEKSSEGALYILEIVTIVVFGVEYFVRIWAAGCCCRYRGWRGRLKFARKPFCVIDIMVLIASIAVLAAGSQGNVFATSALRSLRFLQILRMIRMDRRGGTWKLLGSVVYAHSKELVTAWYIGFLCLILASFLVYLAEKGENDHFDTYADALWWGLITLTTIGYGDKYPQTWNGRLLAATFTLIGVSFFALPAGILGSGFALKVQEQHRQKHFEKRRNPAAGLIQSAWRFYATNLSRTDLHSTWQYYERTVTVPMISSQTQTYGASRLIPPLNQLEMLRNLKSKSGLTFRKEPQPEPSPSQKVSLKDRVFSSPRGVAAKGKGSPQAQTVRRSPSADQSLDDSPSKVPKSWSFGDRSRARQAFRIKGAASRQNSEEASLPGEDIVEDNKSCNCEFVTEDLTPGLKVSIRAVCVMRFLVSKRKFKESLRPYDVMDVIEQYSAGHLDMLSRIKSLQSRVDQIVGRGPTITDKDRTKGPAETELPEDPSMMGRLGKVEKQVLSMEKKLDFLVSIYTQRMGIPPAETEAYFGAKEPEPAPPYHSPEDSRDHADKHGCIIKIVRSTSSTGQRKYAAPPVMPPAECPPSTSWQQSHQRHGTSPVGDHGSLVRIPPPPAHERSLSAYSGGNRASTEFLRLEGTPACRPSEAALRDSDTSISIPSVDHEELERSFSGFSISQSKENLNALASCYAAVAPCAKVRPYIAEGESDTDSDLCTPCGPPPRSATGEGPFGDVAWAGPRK
KCNQ2 inh: KCNQ2 (rat) channel inhibition; O88943; CHO-K1 KCNQ2, FluxOR thallium flux, 20 min; active compounds read low; B-score at 10 µM; actives 1.1% (n = 310,000); AID 2156;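 active = fluorescence ratio B-score at most minus 3 library SDs, with starting brightness B-score within 2 library SDs, cut at about -5.5 in these data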
Large screens that a line does not name were inactive. Hits are enriched below; roughly 1.6% of the tested compounds scored in any of these assays.

C=CCN1C(=O)C(Cc2ccc(OCC)cc2)S/C1=N\N=C\c1cccs1 (stereo not drawn)	KCNQ2 inh -5.61
Cc1ccc2c(c1)N(Cc1ccc3c(c1)OCO3)C(=O)C(C)O2 (stereo not drawn)	none (no result: KCNQ2 pot)
c1ccc(-c2csc3ncnc(N4CCOCC4)c23)cc1	none (no result: KCNQ2 pot)
COCCN(C(=S)Nc1cc(C)cc(C)c1)C(C)c1cccs1 (stereo not drawn)	KCNQ2 pot 8
O=C1CNC(=S)N1Cc1cccc(Cl)c1	none
CCOC(=O)CNC(=S)N(Cc1ccco1)Cc1ccccc1Cl	KCNQ2 inh -6.5
COc1cc(NC2=Nc3cccc4cccc2c34)cc(OC)c1OC	KCNQ2 inh -6
Cc1ccc(C(=O)Oc2cccnc2)cc1[N+](=O)[O-]	KCNQ2 pot 6.12
CCCn1c(O)c(N=NC(=O)c2ccco2)c2ccccc21	KCNQ2 pot 11
CC(C)c1ccc(Oc2cccc(C(=O)/C(C#N)=C/N(C)C)c2)cc1	KCNQ2 inh -6.2
Cc1sc2nc(C(C)C)nc(SCC(=O)N3CCN(C(=O)c4ccco4)CC3)c2c1C	KCNQ2 pot 13
CCOC(=O)N1C(=O)[C@](CC)(c2ccccc2)N1C(=O)OCC	none
COC(CNc1ncnc2c1cnn2C)OC	none
Cc1ncc([N+](=O)[O-])n1CC(=O)Nc1ccc(Br)cc1	none
CCOc1ccc(C(=O)NCC(=O)OCc2ccc(F)cc2Cl)cc1	none (no result: KCNQ2 pot)
Cc1ccc(NC(=O)OCCN2CCN(Cc3ccccc3)CCC2=O)cc1C	none (no result: KCNQ2 pot)
CCCOC(=O)/C(=C\C=C\c1ccccc1)NC(=O)c1ccccc1	none (no result: KCNQ2 pot)
Cc1cc(C)c(NC(=O)CS(=O)CC(=O)N2CCN(c3cccc(C)c3C)CC2)c(C)c1 (stereo not drawn)	none
O=C(Nc1ccccc1C(=O)NC(Cc1ccccc1)C(=O)O)c1ccccc1 (stereo not drawn)	none (no result: KCNQ2 pot)
CC(=O)c1cc2c(cc1NC(=O)Nc1cccc(Cl)c1)OCCO2	KCNQ2 inh -6.3
CC(c1cccs1)N(Cc1ccco1)C(=O)Nc1ccc(Cl)c(Cl)c1 (stereo not drawn)	KCNQ2 inh -13
C=CCOc1c(Br)cc(/C=N/Nc2ccc(C(=O)O)cc2)cc1OCC	none
CCc1ccc(-c2nc(CN3CCC(C(=O)NCc4ccc(F)cc4)CC3)c(C)o2)cc1	none (no result: KCNQ2 pot)
Cc1cccc(NC(=O)C2Cc3ccccc3CN2C(=O)OCc2ccccc2)c1C (stereo not drawn)	none (no result: KCNQ2 pot)
CCOC(=O)CN1C(=O)N[C@@H](c2cccc(F)c2)C(C(C)=O)=C1C	none (no result: KCNQ2 pot)
CN(C(=O)c1cccc(C(F)(F)F)c1)C1CCCc2ccccc21 (stereo not drawn)	KCNQ2 inh -5.77
COC(=O)c1c(-c2ccccc2)csc1NC(=O)CSc1ncnc2sc(C)c(C)c12	KCNQ2 inh -5.6
Cc1cc(C)n(C(=O)CNC(=O)c2cccc(F)c2)n1	none
O=c1oc(-c2ccccc2)cc(Cl)c1Cl	none (no result: KCNQ2 pot)
O=C(NCc1ccc(Cl)cc1Cl)C1CCN(S(=O)(=O)c2ccc3c(c2)OCCCO3)CC1	none
CN(CCOc1ccc(Cl)cc1)C(=O)c1cc(-c2ccco2)nc2ccccc12	KCNQ2 inh -13
Cc1c(C(=O)N(C)Cc2cccc(F)c2)oc2c(Cl)cccc12	KCNQ2 inh -7.65
O=C(Nc1cc2c3c(c1)CC(=O)N3CCC2)c1ccc(Br)o1	none (no result: KCNQ2 pot)
COc1ccc(-c2nc(C(=O)NCC3CCCO3)cc3c2[nH]c2ccccc23)cc1 (stereo not drawn)	none (no result: KCNQ2 pot)
Cc1cc(NC(=O)CN2C(=O)NC3(CCCCC3C)C2=O)no1 (stereo not drawn)	none
Cn1c(-c2ccccc2)cc(=O)c2ccccc21	none (no result: KCNQ2 pot)
c1cc2cc(-c3c(-c4ccc5c(c4)OCO5)noc3-c3ccsc3)ccc2[nH]1	none (no result: KCNQ2 pot)
COc1ccc(/C=C2\SC(=S)N(N3CCOCC3)C2=O)c(OC)c1	none (no result: KCNQ2 pot)
O=C(O)C(Cc1ccccc1)N1C(=O)c2ccccc2C1=O (stereo not drawn)	none
Cc1ccsc1C(=O)N1CC=C(c2ccccc2)CC1	none (no result: KCNQ2 pot)
COc1cccc(N2CCN(C(=O)CN(c3cc(C)cc(C)c3)S(=O)(=O)c3c(C)noc3C)CC2)c1	none (no result: KCNQ2 pot)
CN(C)/N=C/C=C1\CCC/C(=C\c2ccc(F)c(F)c2)C1=O	KCNQ2 inh -7.1
N#Cc1ccc(-c2nc3ccccc3c(=O)n2O)cc1	none
CC(C)(C)c1cc(Cl)ccc1OCCn1ccnc1	none
COc1ccccc1CNc1cc(CSc2ccc(Cl)cc2)nc(C)n1	KCNQ2 inh -6.11
NC(=O)c1cccc2c3c([nH]c12)CCCC3	none
O=c1c2cc(F)ccc2[nH]c(=S)n1Cc1ccc(F)cc1	none (no result: KCNQ2 pot)
